Measurements taken from PubChem BioAssay AID1159580 (chemical genetic matrix, 2015).
Values joined by “and” are separate entries in the source; they are usually repeats but may differ in a detail not shown here. Equal entries are not always repeated. About 2,000 (36%) of roughly 5,500 compounds were called active. Not shown: some 18% with an inconclusive outcome. Cut-off read from the data, not from the text of the source: active = normalized growth mostly below about 0.91 (no sharp cut-off); inconclusive = no clear call, values can overlap the other calls; inactive = mostly above about 0.92. The list shows a part of the results.

Assay: chemical genetic growth profiling, strain panel (AID 1159580);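 note: tested at 20 µM; growth read once vehicle control cultures reached saturation at 30 °C; 1 = growth at the plate median or of vehicle wells; lower values mean less growth of the strain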
Conditions: S. cerevisiae deletion strains, growth OD

Measured: normalized growth

CCN(CC)CCOc1ccc2c(c1)C(=O)c1cc(OCCN(CC)CC)ccc1-2
inactive: locus YAL013W, strain DEP1, active compounds read low 1 | locus YAL021C, strain ccr4, active compounds read low 0.962 | locus YAL026C, strain drs2, active compounds read low 0.984 | locus YAL030W, strain snc1, active compounds read low 1 | locus YBL061C, strain skt5, active compounds read low 0.993 | locus YBR009C, strain hhf1, active compounds read low 0.993 | locus YBR021W, strain FUR4, active compounds read low 1.06 | locus YBR023C, strain chs3, active compounds read low 0.98 | locus YBR171W, strain sec66, active compounds read low 0.979 | locus YBR229C, strain ROT2, active compounds read low 1 | locus YBR231C, strain swc5, active compounds read low 0.974 | locus YBR279W, strain paf1, active compounds read low 0.981 | locus YCL011C, strain gbp2, active compounds read low 0.977 | locus YCL016C, strain dcc1, active compounds read low 0.973 | locus YCL029C, strain bik1, active compounds read low 0.975 | locus YCL061C, strain MRC1, active compounds read low 0.981 | locus YCL069W, strain vba3, active compounds read low 0.996 | locus YCR088W, strain abp1, active compounds read low 0.984 | locus YDL005C, strain med2, active compounds read low 0.966 | locus YDL035C, strain GPR1, active compounds read low 0.991 | locus YDL040C, strain nat1, active compounds read low 0.986 | locus YDL074C, strain BRE1, active compounds read low 0.998 | locus YDL101C, strain DUN1, active compounds read low 0.987 | locus YDL134C, strain PPH21, active compounds read low 0.994 | locus YDL185W, strain tfp1, active compounds read low 0.947 | locus YDL192W, strain arf1, active compounds read low 0.984 | locus YDR001C, strain nth1, active compounds read low 0.979 | locus YDR069C, strain doa4, active compounds read low 0.96 | locus YDR101C, strain arx1, active compounds read low 0.991 | locus YDR137W, strain rgp1, active compounds read low 0.998 | locus YDR150W, strain NUM1, active compounds read low 0.973 | locus YDR159W, strain sac3, active compounds read low 1 | locus YDR162C, strain NBP2, active compounds read low 1.02 | locus YDR195W, strain ref2 0.96 | locus YDR297W, strain sur2, active compounds read low 0.997 | locus YDR318W, strain mcm21, active compounds read low 0.98 | locus YDR334W, strain swr1, active compounds read low 0.975 | locus YDR335W, strain msn5, active compounds read low 0.989 | locus YDR388W, active compounds read low 0.983 | locus YDR392W, strain spt3, active compounds read low 0.807 | locus YDR502C, strain sam2, active compounds read low 0.99 | locus YEL003W, strain gim4, active compounds read low 0.99 | locus YEL037C, strain rad23, active compounds read low 0.994 | locus YEL061C, strain CIN8 (second series), active compounds read low 0.986 | locus YEL061C, strain CIN8, active compounds read low 0.997 | locus YER015W, strain faa2, active compounds read low 0.991 | locus YER016W, strain bim1, active compounds read low 0.957 | locus YER110C, active compounds read low 0.962 | locus YER111C, strain swi4, active compounds read low 0.971 | locus YER155C, strain BEM2 (second series), active compounds read low 0.937 | locus YER155C, strain BEM2, active compounds read low 1 | locus YER167W, strain BCK2, active compounds read low 0.982 | locus YFR010W, strain ubp6, active compounds read low 0.992 | locus YGL078C, strain dbp3, active compounds read low 0.98 | locus YGL086W, strain mad1, active compounds read low 0.993 | locus YGL167C, strain pmr1, active compounds read low 0.982 | locus YGL173C, strain kem1, active compounds read low 0.978 | locus YGL227W, strain vid30, active compounds read low 0.978 | locus YGL240W, strain doc1, active compounds read low 0.983 | locus YGL248W, strain PDE1, active compounds read low 1 | locus YGL253W, strain hxk2, active compounds read low 0.983 | locus YGR078C, strain PAC10, active compounds read low 0.996 | locus YGR135W, strain pre9, active compounds read low 1.02 | locus YGR229C, strain SMI1, active compounds read low 1.04 | locus YGR252W, strain gcn5, active compounds read low 0.99 | locus YHR013C, strain ard1, active compounds read low 0.933 | locus YHR027C, strain rpn1, active compounds read low 0.979 | locus YHR030C, strain SLT2, active compounds read low 0.977 and 0.988 | locus YHR079C, strain IRE1 (second series), active compounds read low 0.989 | locus YHR079C, strain IRE1, active compounds read low 0.977 | locus YHR094C, strain hxt1, active compounds read low 0.972 | locus YHR129C, strain ARP1, active compounds read low 0.998 | locus YHR142W, strain chs7, active compounds read low 0.99 | locus YHR200W, strain rpn10, active compounds read low 0.98 | locus YIL066C, strain RNR3, active compounds read low 0.99 | locus YIL073C, strain SPO22, active compounds read low 0.948 | locus YIL125W, strain kgd1, active compounds read low 0.981 | locus YIR030C, strain dcg1, active compounds read low 0.991 | locus YJL092W, strain hpr5, active compounds read low 0.987 | locus YJL095W, strain BCK1 (second series), active compounds read low 0.983 | locus YJL095W, strain BCK1, active compounds read low 1 and 0.986 | locus YJL115W, strain asf1, active compounds read low 0.98 | locus YJL129C, strain trk1, active compounds read low 0.974 | locus YJL134W, strain LCB3, active compounds read low 0.989 | locus YJL154C, strain vps35, active compounds read low 0.979 | locus YJL164C, strain tpk1, active compounds read low 0.993 | locus YJL166W, strain qcr8, active compounds read low 0.984 | locus YJL168C, strain set2, active compounds read low 0.983 | locus YJL187C, strain SWE1 (second series), active compounds read low 0.983 | locus YJL187C, strain SWE1, active compounds read low 0.981 | locus YJR043C, strain POL32, active compounds read low 1.01 | locus YJR066W, strain TOR1, active compounds read low 0.965
